Results published in PubChem BioAssay (NCATS).
This is one part of the list. Entries that show only a call come without a potency. Records with an inconclusive call do not appear. Active and inactive are the calls of the source. Calls follow the shape of the dose curve; as a rule, active = well fitted inhibition curve with a large enough effect; inconclusive = small, poorly fitted or top-dose-only effect, or effect the other way; inactive = no such curve, though single readings can be large or run the other way.

assay: qHTS Assay for Inhibitors of Fructose-1,6-bisphosphate Aldolase from Giardia Lamblia: Giardia lamblia growth inhibition (AID 2785); settings: Giardia lamblia trophozoite growth inhibition; series mostly up to 57.5 µM;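 also: trophozoites exposed to compound for 48 h at 37 °C; nearly all actives have a fitted effect of over 70% in size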
From the text: NIH Chemical Genomics Center [NCGC]
NIH Molecular Libraries Probe Production centers Network [MLPCN]
Assay Provider: Osnat Herzberg, University of Maryland
The objective of this project is to obtain compounds that inhibit Giardia lamblia growth. G. lamblia is a human pathogen which afflicts impoverished nations; it is the most common cause of outbreaks of diarrhea in the United States. During the course of our study of potential drug targets in Giardia, we have identified the Class II (Zn2+ functions in electrophilic catalysis) fructose-1,6-bisphosphate aldolase (FBPA) as an excellent candidate for drug targeting. FBPA is a key glycolytic pathway enzyme, essential for G. lamblia survival. The human FBPA belongs to the Class I aldolases, which have a different substrate binding site structure and a radically different catalytic mechanism (employing a lysine-Schiff base intermediate). Therefore, affinity-based or mechanism-based inhibitors of the Giardia FBPA are expected not to interfere with the catalytic function of the human FBPA.
A glyceraldehyde-3-phosphate dehydrogenase/triose phosphate isomerase/NAD/arsenate coupled assay was adapted to the 1536-well HTP format for use in the primary screen. This was done by coupling it to a diaphorase/resazurin/resorufin reaction that can be monitored by fluorescence (excitation, 544 nm; emission, 590 nm). Compounds identified in this screen will be further evaluated by coupling the glycerol-3-phosphate/triose phosphate isomerase/NADH assay to a phenazine methosulfate/tetranitroblue tetrazolium color reaction. False positives due to the dehydrogenases and diaphorase inhibition will be eliminated, and selectivity assay will triage inhibitors of mammalian triose phosphate isomerase and the Class I FBPA. G. lamblia FBPA inhibitors identified by the in vitro analyses will be examined for growth inhibition of Giardia trophozoites, and for cytotoxicity in human cells.
This assay addresses whether hits in the primary screen can inhibit growth of giardia lamblia trophozoites.
Trophozoites of the G. lamblia isolate WB (33) were grown at pH 7.0 in modified TYI-S-33 medium. Detachment of trophozoites for preparation of inocula was achieved by chilling the cultures on ice for 20 min.
2uL/well media was dispensed per well into 1536-well white solid-bottom plates using a Multidrop Combi dispenser (Thermo Scientific). Subsequently, 23 nL/well compound solutions or DMSO controls were dispensed to the assay plates containing media via a pintool workstation (Kalypsys, San Diego) to avoid the potential contamination to the compound source plates. Unless otherwise noted, Giardia trophozoids suspended in media were dispensed as 100 cells/well in 4uL volumes. The plates were covered with plastic low-evaporation lids, individually sealed in Type A Bio-Bags and incubated at 37C for 48 hours. Following incubation, 4uL/well of ATPlite reagent was dispensed with a Multidrop Combi dispenser. The assay plates were briefly centrifuged at 1000 RPM and luminescence signal was detected on a ViewLux plate reader (PerkinElmer) after 20 min incubation at room temperature.
Keywords: Fructose-bisphosphate aldolase, FBPA , Giardia lamblia , Giardia, HTS, Inhibitors
Potency is read from the fitted curve at half-maximal effect.

Row | Structure (SMILES) | activity change, negative = inhibition | Potency
1 | O=C(Nc1nnc(-c2ccco2)o1)c1ccc(S(=O)(=O)N2CCOCC2)cc1 | 7.93% [at 10.4 µM] (inactive) | –
2 | Cc1nnc(N/N=C/c2ccccn2)[nH]c1=O | – | 25.1 µM (active)
3 | COc1ccc(OC)c(Nc2nc(-c3ccc(O)c(O)c3)cs2)c1 | -10.8% [at 10.4 µM] (inactive) | –
4 | COc1cc(CN2CCN(Cc3ccc(C)cc3)CC2)c([N+](=O)[O-])cc1OC | – | inactive
5 | COc1ccc(N=Nc2c(-c3ccc(OC)cc3)[nH]oc2=O)cc1 | – | inactive
6 | COc1ccc(C(=O)NC(=S)N2CCCCC2c2cccnc2)cc1OC (stereo not given) | – | inactive
7 | Cc1cc(C)n(-c2ccc(Cl)c(C(=O)O)n2)n1 | – | inactive
8 | Cn1nnc(NC(=S)NC(=O)c2ccccc2)n1 | – | inactive
9 | C=CCNC(=S)/N=c1/ccccn1Cc1ccccc1 | 3.99% [at 10.4 µM] (inactive) | –
10 | CCN(CC(=O)NC(=O)NCc1ccccc1)Cc1nc2ccccc2c(=O)[nH]1 | – | inactive
11 | CSc1n[nH]c(=S)n1N | – | inactive
12 | O=C(NC(=S)Nc1ncccn1)c1ccccc1Br | – | inactive
13 | O=C(Nc1ccccc1Cl)O/N=C(/c1ccccc1)c1ccccn1 | – | 22.4 µM (active)
14 | O=[N+]([O-])c1cc([N+](=O)[O-])c2cccnc2c1O | – | inactive
15 | COc1ccccc1CN1CCN(Cc2cc(OC)c(OC)cc2OC)CC1 | – | inactive
16 | CN1C(=O)/C(=C\c2ccc(-c3ccccc3)o2)SC1=S | – | inactive
17 | O=C(CN1C(=O)COc2ccccc21)Nc1ccc(F)cc1 | – | inactive
18 | Cc1ccc(OCCCCc2c(C)n[nH]c2C)cc1 | 7.15% [at 10.4 µM] (inactive) | –
19 | O=C1CCCN1CCCNC(=S)Nc1ccc(F)c(Cl)c1 | – | inactive
20 | CN(C)CCOc1ccc(Cl)cc1C(C)(C)C | -6.56% [at 10.4 µM] (inactive) | –

Row | Structure (SMILES) | activity change, negative = inhibition | Potency
21 | CNC(=S)N/N=C/c1ccc(N2CCOCC2)s1 | -8.92% [at 10.4 µM] (inactive) | –
22 | CN1CCCc2cc(C#N)c(=O)[nH]c21 | – | inactive
23 | CCN(CC(=O)Nc1ccc(S(=O)(=O)N2CCCC2)cc1)CC(=O)Nc1cccc(OC)c1 | – | inactive
24 | O=C(CSc1cccc[n+]1[O-])c1ccc(-c2ccccc2)cc1 | – | inactive
25 | C=CCc1cc(C)ccc1OCCCn1ccnc1 | 5.83% [at 10.4 µM] (inactive) | –
26 | Cn1c(=O)[nH]c(=O)c2c1[nH]c(=S)n2Cc1ccccc1 | 4.88% [at 10.4 µM] (inactive) | –
27 | Cc1cccc(C)c1OCCN1CCOCC1 | 14.9% [at 10.4 µM] (inactive) | –
28 | O=S(=O)(c1ccc(NC(=S)NN=C(C2CC2)C2CC2)cc1)N1CCOCC1 | -9.73% [at 10.4 µM] (inactive) | –
29 | Cc1csc(NC(=O)CN2CCCCCC2)n1 | 1.38% [at 10.4 µM] (inactive) | –
30 | CN1CCN(CCCCOc2ccccc2-c2ccccc2)CC1 | – | inactive
31 | COc1ccc(Cl)cc1C(=O)NNC(=O)c1nc2nc(C)cc(C)n2n1 | – | inactive
32 | COC(=O)CC1=NN(c2nc(C)cc(C)n2)C(=O)C1 | – | inactive
33 | Cc1cc(C)nc(N/N=C/c2ccc([N+](=O)[O-])o2)n1 | – | 3.16 µM (active)
34 | Cc1cccc(-c2nnc(SCC(=O)O)n2Cc2ccccc2)c1 | 6.79% [at 10.4 µM] (inactive) | –
35 | Cc1nc(N2CCOCC2)sc1C(=O)NN | – | inactive
36 | CC(C)(c1ccccc1)c1ccc(OCCN2CCCC2)cc1 | – | inactive
37 | COc1ccc(CN2CCN(Cc3ccc(OC)c(OC)c3OC)CC2)cc1 | 6.68% [at 10.4 µM] (inactive) | –
38 | Clc1cccc(CN2COc3c(cc(Cl)c4cccnc34)C2)c1 | – | inactive
39 | COCCN(C(=S)Nc1ccccc1OC)C1CCN(C(C)C)CC1 | – | inactive
40 | Cc1cc(C)c2c(=O)[nH]c(SCC(=O)Nc3ccc(Br)cc3)nc2n1 | – | inactive
